The record followed here is PubChem BioAssay (Tox21).

Values joined by “and” are separate entries in the source; they are usually repeats but may differ in a detail not shown here. Equal entries are not always repeated. Inconclusive results are not listed. Some structures have more than one record in an assay (separate samples or runs), and their calls can disagree. Active and inactive are the calls of the source. Unless noted, calls come from the whole dose curve; as a rule, active = well fitted curve in the direction sought with a large enough effect in the repeat runs; inconclusive = weak or mixed curves; inactive = no such curve, though single readings can be large; an effect the other way counts as inactive or inconclusive.

Experiment [1] in a line: qHTS assay to identify small molecule agonists of the RXR signaling pathway - cell viability counter screen (AID 1159529). Note: nearly all actives have a fitted effect of over 50% in size. Note: potency is the fitted concentration of half-maximal effect. Put shortly:
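HEK 293T RXRa-bla cells, 2% CS-FBS; 5 h settle; cpd 16 h 37 C, 5% CO2; CellTiter-Glo 30 min RT, luminescence. Tetraoctyl ammonium bromide as positive control.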
On the technique in general: Quantitative high-throughput screening tests each substance at several concentrations.

A short description of experiment [2]: qHTS assay to identify small molecule antagonists of the retinoid acid receptor (RAR) signaling pathway - cell viability counter screen (AID 1159551). Note: nearly all actives have a fitted effect of over 35% in size. The method in brief: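 Luminescent ATP quantitation (CellTiter-Glo) gave cell viability in C3RL4 cells exposed to test chemicals for 6 h at 37 C alongside 1 uM final retinol.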
The nature of experiment [3]: qHTS assay to identify small molecule antagonists of the retinoic acid receptor (RAR) signaling pathway (AID 1159552; note: nearly all actives have a fitted effect of over 50% in size). Put shortly: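 Cells of the C3RL4 line were seeded, incubated overnight, then dosed with compounds in DMSO followed immediately by retinol (1 uM final). Six hours later luciferase detection reagent went in; signal was measured after 30 min at RT.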
Experiment [4] in a line: qHTS assay to identify small molecule agonists of the retinoic acid receptor (RAR) signaling pathway (AID 1159553). Note: potency is the fitted concentration of half-maximal effect. The method in brief: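 Luminescence from a RARE-driven luciferase reporter in C3RL4 cells served as the read-out, measured after 30 min with detection reagent at room temperature. Compounds in DMSO were applied for 6 hr at 37 C following overnight seeding.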

Experiment [5] can be described thus: qHTS assay to identify small molecule antagonists of the estrogen related receptor (ERR) signaling pathway from Tox21 library - cell viability counter screen (AID 1224834). Note: nearly all actives have a fitted effect of over 30% in size. The method in brief:
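Fluorescence from CellTiter-Fluor gives the viability read-out, taken 30 min after reagent addition. Before that, ERR cells seeded 6 h earlier were incubated with compounds for 17.5 h at 37 C.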

Experiment [6] addresses Luciferin 4-monooxygenase (Photinus pyralis) (UniProt P08659). Briefly: qHTS assay to identify small molecule inhibitors of firefly luciferase (AID 1224835). Note: series mostly up to about 120 µM; nearly all actives have a fitted effect of over 25% in size. The method in brief: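 Biochemical qHTS: compounds run as interplate titrations against purified firefly enzyme, with D-luciferin and ATP each at its KM concentration. Light output recorded by CCD imaging.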
Experiment [7] in a line: qHTS assay to identify small molecule agonists of the constitutive androstane receptor (CAR) signaling pathway - cell viability counter screen (AID 1224836). Note: series mostly up to about 92 µM; nearly all actives have a fitted effect of over 45% in size. Put shortly:
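HepG2-CYP2B6-hCAR, 2500 cells/well, 4 h pre-incubation; cpd 15 conc + PK11195 0.75 uM final; 23 h, 37 C/5% CO2; CellTiter-Fluor, fluorescence.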

Experiment [8] in a line: qHTS assay to identify small molecule antagonists of the constitutive androstane receptor (CAR) signaling pathway - cell viability counter screen (AID 1224837). Note: series mostly up to about 92 µM; nearly all actives have a fitted effect of over 45% in size. The method in brief:
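HepG2-CYP2B6-hCAR cells, 2500/well, 4 hr pre-incubation; compound titration, 15 conc.; CITCO 50 nM final; 23 hr, 37 C/5% CO2; CellTiter-Fluor, fluorescence intensity.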

The target in experiment [9] is Nuclear receptor subfamily 1 group I member 3 (Homo sapiens) (UniProt Q14994). Briefly: qHTS assay to identify small molecule antagonists of the constitutive androstane receptor (CAR) signaling pathway (AID 1224838).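 Note: HepG2 cells stably expressing hCAR with CYP2B6 luciferase reporter stimulated by CITCO; nearly all actives have a fitted effect of over 40% in size.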 The method in brief:
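HepG2-CYP2B6-hCAR cells; 4 h pre-incubation; cpd (15 conc) + CITCO 50 nM final; 24 h, 37 C/5% CO2; ONE-Glo, luminescence.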

Experiment [10] shares this target. Briefly: qHTS assay to identify small molecule agonists of the constitutive androstane receptor (CAR) signaling pathway (AID 1224839). Note: nearly all actives have a fitted effect of over 15% in size. Note: potency is the fitted concentration of half-maximal effect. Put shortly: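 HepG2-CYP2B6-hCAR cells, 2500/well, 4 h pre-incubation; compounds 15 conc.; PK11195 0.75 uM final; 24 h, 37 C/5% CO2; ONE-Glo luciferase read.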
Experiment [11] in a line: qHTS assay to identify small molecule antagonists of the estrogen related receptor signaling pathway with the pleiotropic PPARgamma coactivator (PGC) from Tox21 10K library - cell viability counter screen (AID 1224840; active = well fitted cell-killing curve with a large enough effect in the repeat runs, not every such curve was filed as active; note: nearly all actives have a fitted effect of over 40% in size). The method in brief: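 PGC/ERR cells, 2,000/well; 6 h pre-incubation 37 C/5% CO2; cpd in DMSO via pin tool; 17.5 h 37 C; CellTiter-Fluor, 30 min; fluorescence.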

For experiment [12], the target named is Thyrotropin receptor (Homo sapiens) (UniProt P16473). Briefly: qHTS assay to identify small molecule agonists of the thyroid stimulating hormone receptor (TSHR) signaling pathway (AID 1224843; calls by dose curve; note: nearly all actives have a fitted effect of over 45% in size). Put shortly:
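TSHR-HEK293 cells in agonist mode, 30 min room-temperature step, then cAMP measured by competitive HTRF (cAMP-d2 with anti-cAMP cryptate) after 1 h at room temperature. Tested at 15 concentrations in triplicate.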

A short description of experiment [13]: qHTS assay to identify small molecule antagonists of the estrogen related receptor signaling pathway with the pleiotropic PPARgamma coactivator (PGC) from Tox21 10K library (AID 1224841; call rule not given here; note: series mostly up to about 92 µM; actives are mostly falling curves and most rising ones were filed inactive; nearly all actives have a fitted effect of over 50% in size). The method in brief: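 PGC/ERR cell line, 2,000 cells/well; 6 h pre-incubation 37 C/5% CO2; compounds (DMSO) pinned in; 18 h, 37 C; One-Glo, 30 min RT; luminescence.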
A short description of experiment [14]: qHTS assay to identify small molecule agonists of the estrogen related receptor signaling pathway with the pleiotropic PPARgamma coactivator (PGC) from Tox21 10K library (AID 1224842). Note: nearly all actives have a fitted effect of over 15% in size. The method in brief:
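PGC/ERR reporter cell line, 2,000 cells per well, incubated 6 h at 37 C before 23 nL compound in DMSO was added. After 18 h at 37 C, One-Glo luminescence read following 30 min at room temperature.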

Experiment [15] in a line: qHTS assay to identify small molecule antagonists of the estrogen related receptor (ERR) signaling pathway - cell viability counter screen (AID 1224818). Note: series mostly up to about 46 µM. Put shortly:
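Multiplexed counter screen to separate cytotoxic compounds from true ERR modulators. ERR cells received DMSO-dissolved compounds after a 6 h pre-incubation, were exposed 17.5 h at 37 C, then assayed with CellTiter-Fluor fluorescence.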

A short description of experiment [16]: qHTS assay to identify small molecule antagonists of the estrogen related receptor (ERR) signaling pathway (AID 1224819;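 note: luminescence from an ERR-driven luciferase reporter measured with One-Glo reagent; series mostly up to about 46 µM; nearly all actives have a fitted effect of over 50% in size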). Put shortly: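 Seed ERR cells 2,000/well; rest 6 h at 37 C/5% CO2; pin compounds in DMSO; incubate 18 h at 37 C; add One-Glo; wait 30 min at room temperature; measure luminescence.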
Experiment [17] is described as follows: qHTS assay to identify small molecule agonists of the estrogen related receptor (ERR) signaling pathway (AID 1224820). The method in brief:
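Cells: ERR line from NTP, 2,000/well. Pre-incubation 6 h, 37 C/5% CO2. Compound (DMSO) pin transfer, 18 h 37 C. One-Glo, 30 min RT, luminescence.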

For experiment [18], the system named is estrogen-related receptor alpha (ERRalpha) with PGC-1alpha coactivator, human. Briefly: qHTS assay to identify small molecule antagonists of the estrogen related receptor signaling pathway with the pleiotropic PPARgamma coactivator (PGC) (AID 1224821; calls by dose curve). The method in brief: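 Luminescent read-out (One-Glo, 30 min at room temperature) following 18 h treatment of PGC/ERR cells at 37 C with compounds delivered in DMSO. Cells had settled 6 h at 37 C/5% CO2 before dosing.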

Experiment [19] in a line: qHTS assay to identify small molecule antagonists of the estrogen related receptor signaling pathway with the pleiotropic PPARgamma coactivator (PGC) cell viability counter screen (AID 1224822; note: series mostly up to about 46 µM). Put shortly: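 Cells: PGC/ERR, 2,000/well, 1536-well format. Pre-incubation 6 h, 37 C/5% CO2. Compound exposure 17.5 h, 37 C. Detection: CellTiter-Fluor, 30 min, fluorescence.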

Experiment [20] is described as follows: qHTS assay to identify small molecule agonists of the estrogen related receptor signaling pathway with the pleiotropic PPARgamma coactivator (PGC) (AID 1224823). Put shortly:
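Steps: plate PGC/ERR cells at 2,000 cells/well; incubate 6 h, 37 C/5% CO2; pin-transfer compounds (DMSO); incubate 18 h, 37 C; add One-Glo; 30 min RT; read luminescence.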

Luciferin 4-monooxygenase (Photinus pyralis), sequence (P08659 whole entry, looked up): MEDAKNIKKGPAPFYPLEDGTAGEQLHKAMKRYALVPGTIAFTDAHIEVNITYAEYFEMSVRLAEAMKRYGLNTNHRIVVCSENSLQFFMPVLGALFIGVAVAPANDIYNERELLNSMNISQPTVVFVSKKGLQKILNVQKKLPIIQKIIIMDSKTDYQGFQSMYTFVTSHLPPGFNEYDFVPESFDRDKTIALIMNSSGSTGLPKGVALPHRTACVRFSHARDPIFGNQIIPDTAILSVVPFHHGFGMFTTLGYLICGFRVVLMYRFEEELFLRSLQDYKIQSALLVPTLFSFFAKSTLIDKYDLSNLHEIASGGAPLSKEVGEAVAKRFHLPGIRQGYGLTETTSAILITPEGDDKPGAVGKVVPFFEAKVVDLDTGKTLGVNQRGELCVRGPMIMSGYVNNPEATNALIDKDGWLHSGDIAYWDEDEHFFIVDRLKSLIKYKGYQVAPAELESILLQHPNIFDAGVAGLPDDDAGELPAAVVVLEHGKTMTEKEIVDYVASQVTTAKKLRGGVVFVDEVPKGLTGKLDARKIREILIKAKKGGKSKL
Nuclear receptor subfamily 1 group I member 3 (Homo sapiens), sequence (Q14994 whole entry, looked up): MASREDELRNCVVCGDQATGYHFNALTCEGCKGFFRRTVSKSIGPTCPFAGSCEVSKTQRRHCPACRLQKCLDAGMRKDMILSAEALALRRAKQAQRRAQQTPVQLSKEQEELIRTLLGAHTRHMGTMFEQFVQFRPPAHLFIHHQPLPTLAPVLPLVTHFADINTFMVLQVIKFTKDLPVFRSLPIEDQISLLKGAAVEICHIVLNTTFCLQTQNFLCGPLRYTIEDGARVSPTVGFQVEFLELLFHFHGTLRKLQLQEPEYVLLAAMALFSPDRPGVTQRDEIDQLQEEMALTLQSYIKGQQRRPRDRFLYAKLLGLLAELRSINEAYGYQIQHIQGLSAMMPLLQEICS
Thyrotropin receptor (Homo sapiens), sequence (P16473 whole entry, looked up): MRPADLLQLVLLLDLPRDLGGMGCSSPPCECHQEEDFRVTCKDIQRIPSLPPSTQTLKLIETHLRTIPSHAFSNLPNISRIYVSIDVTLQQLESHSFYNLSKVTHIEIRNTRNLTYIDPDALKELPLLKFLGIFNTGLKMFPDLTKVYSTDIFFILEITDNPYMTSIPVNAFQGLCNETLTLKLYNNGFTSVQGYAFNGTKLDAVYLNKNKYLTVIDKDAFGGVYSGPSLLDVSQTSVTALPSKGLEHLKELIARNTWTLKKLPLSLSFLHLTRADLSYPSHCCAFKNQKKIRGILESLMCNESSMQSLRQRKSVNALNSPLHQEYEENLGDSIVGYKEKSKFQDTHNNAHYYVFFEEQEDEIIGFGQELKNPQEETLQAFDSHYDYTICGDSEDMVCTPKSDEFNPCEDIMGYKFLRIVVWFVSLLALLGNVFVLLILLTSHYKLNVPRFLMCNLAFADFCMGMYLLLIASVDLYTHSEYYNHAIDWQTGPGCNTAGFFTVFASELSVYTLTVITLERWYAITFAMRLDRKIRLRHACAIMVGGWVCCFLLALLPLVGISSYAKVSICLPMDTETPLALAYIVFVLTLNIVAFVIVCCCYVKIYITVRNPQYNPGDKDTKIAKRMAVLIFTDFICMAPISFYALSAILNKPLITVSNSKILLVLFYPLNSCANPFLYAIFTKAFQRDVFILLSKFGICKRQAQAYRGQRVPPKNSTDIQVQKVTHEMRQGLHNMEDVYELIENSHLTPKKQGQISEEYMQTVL

In the case of `c1ccncc1`, the Potency result in experiment [1], in [2], in experiment [3], in [4], in [5] and in experiment [6] was “inactive” in each case. Also, the Potency entry in experiment [7], in experiment [8], in experiment [9], in experiment [10], in experiment [11] and in experiment [12] was “inactive” in each case.

Consider `OCCO`, for which the Potency result in [1], in experiment [2], in experiment [3], in experiment [4], in experiment [6] and in experiment [7] was “inactive” each time. In addition, the Potency entry in experiment [8], in experiment [9], in experiment [10], in [11] and in experiment [12] was “inactive” each time.

Turning to `Clc1nc(Cl)c(Cl)c(Cl)c1Cl`, the Potency entry in experiment [1], in experiment [2], in experiment [3], in [4], in experiment [5] and in experiment [6] was “inactive” in each case. The Potency result in experiment [7], in experiment [8], in experiment [9], in experiment [10], in experiment [11] and in experiment [13] was “inactive” throughout. The Potency entry in experiment [14] and in experiment [12] was “inactive” in each case.

Regarding `c1ccc2cc(Nc3ccc(Nc4ccc5ccccc5c4)cc3)ccc2c1`, the Potency entry in experiment [1], in [2], in experiment [3], in experiment [4], in [5] and in [6] was “inactive” in each case. Further, the Potency entry in [7], in [8], in [9], in [10], in [11] and in experiment [13] was “inactive” each time. The Potency entry in experiment [14] was “inactive”.

Consider `Brc1cc(Oc2cc(Br)c(Br)c(Br)c2Br)c(Br)c(Br)c1Br`, for which, in [1], the Potency was 1.39 µM (active) and inactive. In addition, the Potency result in [2], in [3], in [4], in experiment [5], in [6] and in experiment [7] was “inactive” each time. Besides, the Potency result in experiment [8], in experiment [9], in experiment [10], in [11] and in experiment [12] was “inactive” throughout.

Turning to `CCC(C)OC(=O)c1ccc(O)cc1` (stereo unspecified), the Potency entry in [1], in experiment [2], in experiment [3], in [5], in experiment [7] and in [8] was “inactive” each time. The Potency result in experiment [9], in experiment [11], in [13] and in experiment [12] was “inactive” each time. For the same compound, the Potency was 61.1 µM (active) in experiment [4]; 61.5 µM (active) and 54.5 µM (active) in [10].

`CC(C(=O)O)c1cccc(C(=O)c2ccccc2)c1` (stereo unspecified): the Potency result in [1], in experiment [2], in experiment [3], in experiment [4], in [15] and in experiment [16] was “inactive” each time. In addition, the Potency entry in experiment [18], in [19], in experiment [5], in experiment [7], in [8] and in [11] was “inactive” in each case. Besides, the Potency entry in experiment [13], in experiment [14] and in experiment [12] was “inactive” in each case. Moreover, the result in experiment [17] and in experiment [20] was inactive.

For `O=[N+]([O-])c1ccc2c(c1)Cc1ccccc1-2`, the Potency result in experiment [1], in [2], in experiment [3], in experiment [4], in experiment [5] and in [6] was “inactive” each time. Also, the Potency entry in experiment [7], in [8], in experiment [9], in experiment [11], in [13] and in experiment [12] was “inactive” each time. For the same compound, the Potency in experiment [10] was 54.4 µM (active).

Consider `OC1CCCCCCCCCCC1`, for which the Potency entry in experiment [1], in experiment [2], in experiment [3], in [4], in experiment [5] and in [6] was “inactive” each time. The Potency result in experiment [7], in [8], in [9], in [10], in experiment [11] and in experiment [12] was “inactive” in each case.
